About 83,000 compounds went through this panel and 20% of them were active in at least one assay; those are over-represented in the sample as a whole.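 Growth was measured after 48 h exposure to one concentration of compound in 96-well plates. Values under 10 count as active.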 Values without a mark were called inactive. Activity calls are given as the source filed them.
Each molecule was assayed on HL-60(TB) leukemia (assay: NCI-60 one-dose screen, 48 h (100 = growth as untreated, 0 = no growth, -100 = all killed)). Conditions: 10 µM unless noted.

| SMILES | growth |
| --- | --- |
| CCCCCCCCCCCCCCCCCCOc1ccccc1CC(=O)OCC[N+](C)(C)C | -38% (active) |
| O=C1c2c(c3c4ccccc4[nH]c3c3ccc4ccccc4c23)C(=O)N1CCN1CCOCC1 | 53.6% |
| NC(=O)c1cccc(-n2ccc3cc(NC(=O)c4ccc(N5CCOCC5)c(C(F)(F)F)c4)ccc32)n1 | 51.1% |
| Fc1ccccc1Nc1n[nH]c(=S)s1 | 112% |
| CC(=O)N1N=C(c2cccc(Nc3ccncc3)c2)CC1c1ccc2c(c1)OCO2 (stereo not given) | 90.3% |
| N#CC1=CC2CN(Cc3ccccc3)C1C1C(=O)N(c3ccccc3)C(=O)C21 (stereo not given) | 76% |
| CC(C)C1=NOC(=O)C1=Cc1cn(-c2ccccc2)nc1-c1ccc(Cl)cc1 | -44.5% (active) |
| Nc1n[nH]c2cc(F)c([C@@H]3Nc4c(F)cc5[nH]ncc5c4[C@H]4C5CCC(C5)[C@@H]34)cc12 (stereo not given in full) | -30.1% (active) |
| COc1ccc(N(C)c2nc(Cl)nc3cnn(C)c23)cc1 | -4.95% (active) |
| NS(=O)(=O)c1ccc(Br)cc1 | 96.2% |
| C=CC(=O)N1CN(C(=O)C=C)CN(C(=O)C=C)C1 | 25.3% |
| C=CCSC(CC)(CC)C(=O)NC | 89.3% |
| CCCCCCCCCCCCCCCCCCOCC(COCCOCC[N+]1(CCCCCC(=O)[O-])CCCC1)Oc1ncccn1 (stereo not given) | -32.2% (active) |
| OCc1ccccn1 | 102% |
| COc1ccc2c(c1)C(=O)/C(=C/c1ccc([N+](=O)[O-])s1)O2 | -10.7% (active) |
| COc1ccc(C2=NNC(c3cc(Cc4ccc(O)c(C5CC(c6ccc(OC)cc6)=NN5)c4)ccc3O)C2)cc1 (stereo not given) | 17.2% |
| CCCCCCNc1nc(N2CCOCC2)c2[nH]c(NCCCCCC)nc2n1 | -54.8% (active) |
| CCCCCCCO | 114% |
| CC1CCCCN1CCCNC(=O)c1ccc2c(c1)sc1nc(-c3ccc(F)cc3)cn12 (stereo not given) | 74.1% |
| Nc1n[nH]c2cccc(C#Cc3cccc(NC(=O)c4ccc(N5CCOCC5)c(C(F)(F)F)c4)c3)c12 | 2.04% (active) |

| SMILES | growth |
| --- | --- |
| Fc1cc(-c2cnc3nonc3n2)c(Cl)cc1Cl | -20.2% (active) |
| C=CCn1c(SCC(=O)Nc2ccc(C(=O)/C=C/c3cc(OC)c(OC)c(OC)c3)cc2)nnc1-c1ccc(Cl)cc1 | 12.3% |
| NC(=S)N/N=C/c1ccc(OC(=O)COc2ccc(Cl)cc2)cn1 | 19.3% |
| NC(=O)c1c(OCc2c(F)cc(Br)cc2F)nsc1NC(=O)NCCCCN1CCCC1 | -64.6% (active) |
| CCOc1cc(F)c([N+](=O)[O-])cc1[N+](=O)[O-] | -12.6% (active) |
| COc1ccc(-c2[nH]ncc2-c2cc(OC)c(OC)c(OC)c2)cc1 | -35.5% (active) |
| O=C(CCc1nnc(SCc2ccccc2)s1)c1nc2ccccc2[nH]1 | 92.3% |
| COc1cc(NC(=O)SC2=NCCS2)cc(OC)c1 | 90.5% |
| Cc1[nH]n(C(=O)c2ccncc2)c(=O)c1N=Nc1ccc(S(=O)(=O)Nc2ccncn2)cc1 | 91.3% |
| C=C1CC[C@@]2(C#N)[C@H]3[C@H](CC[C@@H]2C)[C@@H](C)C[C@@H](CC(C)(C)C#N)[C@H]13 | 21.8% |
| CC(C)[C@@]12C[C@@H](OC(=O)[C@H]3CO3)[C@@](C)(O1)[C@@H]1CC[C@@H](C)[C@H]1[C@@H]2OC(=O)/C=C/c1ccccc1 | 67% |
| O=C(/C=C/c1cc(-c2ccc3c(c2)OCO3)n[nH]1)c1ccc2c(c1)OCO2 | 79.7% |
| Cc1nn(-c2ccccc2)c2c1oc(=O)c1cc(Cl)ccc12 | 84.3% |
| CCN(CC)c1ccc(/C=C2\Oc3ccc(O)c(I)c3C2=O)cc1 | 18.5% |
| CS(=O)(=O)Cc1cnc(C2OCCO2)s1 | 88.5% |
| O=C(O)c1c(=O)cccc2ssc12 | -9.53% (active) |
| CCN(CC)CCSCCCNc1c(C)cnc2cc(Cl)ccc12 | 69.1% |
| CC(C)C(=O)Nc1ncc(C(=O)NCCN(Cc2ccccc2)C(=O)c2ccc(S(=O)(=O)Nc3ccccc3)cc2)s1 | 107% |
| COc1cc(C#Cc2ccc(=O)oc2C#Cc2ccccc2)cc(OC)c1OC | 34.2% |
| CCCCC1Nc2nc(SC)n(C)c(=O)c2CN(Cc2ccccc2)C1=O (stereo not given) | 111% |
